Source: PubChem (National Center for Advancing Translational Sciences (NCATS))
The full list was thinned out, with hits kept by preference.
Sm TGR inh: blocks Schistosoma mansoni thioredoxin glutathione reductase. Q962Y6. purified TGR, DTNB reduction, TNB absorbance 405 nm. 360,000 compounds, 3% hits. Potency, µM (doses to about 114 µM), most hits filed as inhibitors; note: nearly all actives have a fitted effect of over 60% in size
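TGR 20 nM + NADPH 100 uM (dispensed conc.), cpd preinc 15 min RT; start with NADPH (500 uM addition) then DTNB (15 mM addition). Kinetic TNB absorbance, 405 nm filter. Four-parameter Hill fit across titration.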
TbPYK inhibitor: T. brucei pyruvate kinase inhibition. Q57TT1. TbPYK enzyme, Kinase-Glo Plus ATP luminescence, 45 min. Potency, µM (top dose mostly 76.8 µM), hits mostly inhibitors. 410,000 compounds, 0.12% hits. AID 624173; note: nearly all actives have a fitted effect of over 50% in size
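T. brucei PYK with substrate was exposed to pin-transferred compounds across a concentration series, then started with 130 uM ADP (final). After 45 min at room temperature, Kinase-Glo Plus luminescence was read, normalized and curve-fitted.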
LmPK inh: blocks Leishmania mexicana pyruvate kinase activity; Q27686; purified LmPK, Kinase-Glo ATP luminescence, 1 h; Potency, µM (series often up to 57.5 µM), usual class: inhibitors; 290,000 compounds, 0.37% hits; AID 1721
Target sequence (Q27686 whole entry, looked up): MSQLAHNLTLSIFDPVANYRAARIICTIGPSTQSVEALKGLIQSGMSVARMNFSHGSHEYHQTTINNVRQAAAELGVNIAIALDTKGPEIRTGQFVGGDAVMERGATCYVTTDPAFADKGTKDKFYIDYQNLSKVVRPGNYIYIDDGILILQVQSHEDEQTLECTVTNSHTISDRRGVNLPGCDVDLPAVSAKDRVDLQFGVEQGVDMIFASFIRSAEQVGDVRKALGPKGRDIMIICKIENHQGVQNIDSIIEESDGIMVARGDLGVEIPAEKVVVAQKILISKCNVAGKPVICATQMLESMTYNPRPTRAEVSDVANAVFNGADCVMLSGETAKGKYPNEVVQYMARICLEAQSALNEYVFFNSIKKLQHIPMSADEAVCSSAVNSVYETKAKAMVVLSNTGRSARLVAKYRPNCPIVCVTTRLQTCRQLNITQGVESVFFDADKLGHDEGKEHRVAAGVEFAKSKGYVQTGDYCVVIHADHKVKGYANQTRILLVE
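0.1 nM LmPK, 0.5 mM PEP, 0.1 mM ADP; 50 mM imidazole pH 7.2, 7 mM MgCl2, 50 mM KCl; 1 h RT. Kinase-Glo luminescence readout, normalized to no-enzyme (full inhibition) and uninhibited wells.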
Cycloheximide cs: affects cycloheximide protein synthesis inhibition readout, counter-screen; 300,000 compounds, 12% hits; cell reporter, cycloheximide protein synthesis inhibition counterscreen; max response, %; in the data active = max response mostly above about 13%, no sharp cut-off; inactive = mostly below about 14%; note: read at 38.3 µM for the half of the compounds with a filed dose
Shiga inhibitor: Shiga toxin inhibition; Vero cells, Shiga toxin protein synthesis inhibition reporter; inhibition, % at 38.7 µM; 290,000 compounds, 9.2% hits; AID 2315; in the data active = inhibition mostly above about 28%, no sharp cut-off; inactive = mostly below about 43%
FBPA Giardia inh: blocks Giardia fructose-bisphosphate aldolase activity | purified Giardia FBPA | Potency, µM (titrated, usually from 59.6 µM), hits mostly inhibitors | 290,000 compounds, 0.71% hits; note: nearly all actives have a fitted effect of over 55% in size
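40 nM FBPA preincubated 10 min at RT with compound (up to 57.5 uM final), then substrate plus GAPDH/TPI/NAD/arsenate coupling and diaphorase/resazurin added. Fluorescence read after 20 min at RT, 525/598 nm.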
A number is an active result; [ ] = dose if it differs, or a comment. Unless noted, calls come from the whole dose curve; as a rule, active = well fitted curve in the direction sought with a large enough effect; inconclusive = small, poorly fitted or top-dose-only effect, or another doubt; inactive = no such curve, though single readings can be large; an effect the other way counts as inactive or inconclusive.

Results for CCn1ncc(/C=N\NC(=O)c2csc3ccccc23)c1C ?
Sm TGR inh: inactive; TbPYK inhibitor: inactive; LmPK inh: inactive; Cycloheximide cs: inactive; Shiga inhibitor: 53; FBPA Giardia inh: inactive

How did CC1(C)CNc2cc([N+](=O)[O-])ccc2S1 do in these assays?
TbPYK inhibitor: inactive; LmPK inh: inactive; Cycloheximide cs: 39.3; Shiga inhibitor: 58.1; FBPA Giardia inh: inactive

How did CCN(C(=O)/C=C/c1ccc(OC)cc1)C1CCCCC1 do in these assays?
Sm TGR inh: inactive; TbPYK inhibitor: inactive; LmPK inh: inactive; Cycloheximide cs: 11.8; Shiga inhibitor: inactive; FBPA Giardia inh: inactive

Results for C/C(CCN1CCCc2nc(C)c(C)cc21)=N\O[C@@H](C)c1cc(-c2c(C)cc(C)cc2C)no1 ?
FBPA Giardia inh: inactive[12.9 µM]

What do the screens show for `CCc1cccc(C)c1NC(=O)c1cnn(-c2ccc(OC)cc2)c1C1CCN(C(=O)OC(C)(C)C)CC1`?
Sm TGR inh: inactive; TbPYK inhibitor: inactive[15.4 µM]

How did COc1ccccc1NC(=O)Cn1c(=O)n(CC2CCC(C(=O)NCCc3ccccc3)CC2)c(=O)c2ccccc21 (centres undefined) do in these assays?
Sm TGR inh: inactive; TbPYK inhibitor: inactive

How did Cc1ccc2c(c1)-c1nc3ccccc3cc1C2=NC1CCCCC1 do in these assays?
Sm TGR inh: inactive; TbPYK inhibitor: inactive; LmPK inh: inactive; Cycloheximide cs: 55.2; Shiga inhibitor: 85.4; FBPA Giardia inh: inactive

Results for C=CCN1C(=O)/C(=C/c2ccc(OC)cc2)S/C1=N/c1nccs1 ?
Sm TGR inh: inactive; TbPYK inhibitor: inactive; LmPK inh: inactive; Cycloheximide cs: inactive; Shiga inhibitor: inactive; FBPA Giardia inh: inactive

Results for CCOC(=O)C1=NN(C(=O)c2ccc(OC)cc2)C(O)(c2ccc(Cl)cc2)C1 (centres undefined) ?
Sm TGR inh: inactive; TbPYK inhibitor: inactive; LmPK inh: inactive; Cycloheximide cs: inactive; Shiga inhibitor: inactive; FBPA Giardia inh: inactive

What do the screens show for `O=C(COCc1cc(-c2ccc3c(c2)OCO3)on1)NCc1ccc(F)cc1`?
Sm TGR inh: inactive; TbPYK inhibitor: inactive

How did O=C(Nc1ccc(NC(=O)c2cccs2)c(Cl)c1)c1cccs1 do in these assays?
Sm TGR inh: inactive; TbPYK inhibitor: inactive; LmPK inh: inactive; Cycloheximide cs: 43; Shiga inhibitor: 50; FBPA Giardia inh: inactive

How did COc1ccc(CNC(=O)CCC(=O)N2CCSc3ccccc32)cc1 do in these assays?
Sm TGR inh: inactive; TbPYK inhibitor: inactive

How did Oc1ccccc1-c1cc(-c2ccccc2)no1 do in these assays?
Sm TGR inh: inactive; TbPYK inhibitor: inactive; LmPK inh: inactive; Cycloheximide cs: 47; Shiga inhibitor: active; FBPA Giardia inh: inactive

How did COc1ccc2cc(-c3ccccc3)c(=O)oc2c1 do in these assays?
Sm TGR inh: inactive; TbPYK inhibitor: inactive; LmPK inh: inactive; Cycloheximide cs: 31.8; Shiga inhibitor: 52.2; FBPA Giardia inh: inactive

What do the screens show for `Nc1nc(SCC(=O)c2ccc(Oc3ccccc3)cc2)n[nH]1`?
Sm TGR inh: inactive; TbPYK inhibitor: inactive; LmPK inh: inactive; Cycloheximide cs: 29; Shiga inhibitor: inactive; FBPA Giardia inh: inactive

What do the screens show for `O=C(NCc1ccccc1)c1ccc2nccnc2c1`?
Sm TGR inh: inactive; TbPYK inhibitor: inactive; LmPK inh: inactive; Cycloheximide cs: inactive; Shiga inhibitor: inactive; FBPA Giardia inh: inactive

Results for O=C(Nc1ccccc1)c1ccccc1I ?
Cycloheximide cs: 31; Shiga inhibitor: 42; FBPA Giardia inh: inactive

How did CCOC(=O)C1=C[C@@]2(CC)CCCN3CCc4c(n1c1ccccc41)C32 (some centres undefined) do in these assays?
FBPA Giardia inh: inactive

Results for COc1ccc([C@@H](C)C(=O)c2ccc(O)cc2O)cc1 ?
FBPA Giardia inh: inactive

How did Cc1ccc(C(=O)Nc2nc(-c3ccc(F)cc3)cs2)o1 do in these assays?
Sm TGR inh: inactive; TbPYK inhibitor: inactive; LmPK inh: inactive; Cycloheximide cs: 42; Shiga inhibitor: 92; FBPA Giardia inh: inactive

How did Cc1ccc(C(=O)Nc2ccc(-c3nc4ccccc4s3)c(O)c2)c(C)c1 do in these assays?
Sm TGR inh: inactive; TbPYK inhibitor: inactive

What do the screens show for `CCOC(=O)c1ccccc1NC(=O)Cn1c(=O)n(CCCC(=O)NCc2ccc3c(c2)OCO3)c(=O)c2ccccc21`?
Sm TGR inh: inactive; TbPYK inhibitor: inactive

What do the screens show for `COC1=C(Nc2ccccc2)C(=O)c2ccccc2C1=O`?
Sm TGR inh: inactive; TbPYK inhibitor: inactive; LmPK inh: inactive; Cycloheximide cs: 19; Shiga inhibitor: 23; FBPA Giardia inh: inconclusive

What do the screens show for `O=C(CCCc1ccccc1)NCCS(=O)(=O)N1CCN(c2ccccc2)CC1`?
TbPYK inhibitor: inactive

What do the screens show for `O=C(OCC(=O)N1CCN(C(=O)c2ccco2)CC1)c1cc(S(=O)(=O)Nc2ccc(Cl)cc2)ccc1O`?
Sm TGR inh: 45µM; TbPYK inhibitor: inactive; LmPK inh: inactive; Cycloheximide cs: inactive; Shiga inhibitor: inactive; FBPA Giardia inh: inactive

Results for Cc1ccc(S(=O)(=O)N/N=C\c2ccc3c(c2)OCO3)cc1 ?
Sm TGR inh: inactive; TbPYK inhibitor: inactive; LmPK inh: inactive; Cycloheximide cs: 16; Shiga inhibitor: inactive; FBPA Giardia inh: inactive

Results for CC(=O)N1CN(Cc2ccccn2)Cc2c1sc1c2CCCC1 ?
Sm TGR inh: 40µM; TbPYK inhibitor: inactive; LmPK inh: inactive; Cycloheximide cs: inactive; Shiga inhibitor: inactive; FBPA Giardia inh: inactive

What do the screens show for `COc1ccc(C2=NOC(C(=O)NCC(C)C)C2)cc1` (centres undefined)?
Sm TGR inh: inactive; TbPYK inhibitor: inactive; LmPK inh: inactive; Cycloheximide cs: 44.7; Shiga inhibitor: 60.9; FBPA Giardia inh: inactive

How did Cc1ccccc1OCC(O)Cn1nnc2ccccc21 (centres undefined) do in these assays?
Sm TGR inh: inactive; TbPYK inhibitor: inactive; LmPK inh: inactive; Cycloheximide cs: 50; Shiga inhibitor: 79; FBPA Giardia inh: inactive

What do the screens show for `CCOC(=O)Cn1nc(NC(=O)c2ccc(C(=O)OC)cc2)cc1C`?
Sm TGR inh: inactive; TbPYK inhibitor: inactive; LmPK inh: inactive; Cycloheximide cs: 18.6; Shiga inhibitor: inactive; FBPA Giardia inh: inactive

Results for Cc1cccc(C(=O)NC2CCCCCCC2)c1 ?
Sm TGR inh: inactive; TbPYK inhibitor: inactive; LmPK inh: inactive; Cycloheximide cs: 45; Shiga inhibitor: 78; FBPA Giardia inh: inactive

Results for O=C(CN(Cc1ccccc1)S(=O)(=O)c1ccc2c(c1)OCCO2)Nc1ccc2c(c1)OCCO2 ?
Sm TGR inh: inactive; TbPYK inhibitor: inactive; LmPK inh: inactive; Cycloheximide cs: 28.0; Shiga inhibitor: 35.7; FBPA Giardia inh: inactive

How did CS(=O)(=O)n1nc(OC(=O)c2cccc3ccccc23)cc1N do in these assays?
Sm TGR inh: inactive; TbPYK inhibitor: inactive; LmPK inh: inactive; Cycloheximide cs: 63; Shiga inhibitor: 72; FBPA Giardia inh: inactive
